The record followed here is the supplement of paper PMC6555819.

In one test the test system is PPARg:RXRa IVT, anti-PPARg (NR concentration 270 nM, RXRa partner concentration 90 nM). In words: PBM binding z-score (relative to random genomic background probes); higher = stronger binding; sequences stand for … in GC…GCGATTGACAGCGTAGAATGAAGG
In outline: (§1)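 Custom Agilent 4×180K protein-binding microarrays carried double-stranded probes. Their 34-nt variable regions held direct-repeat seeds, single-nucleotide variants, half-site ablations and random human genomic background sequences. Arrays were incubated 1 h with ligand-free nuclear receptor dimers in PBS pH 7.4, 2% milk, 0.02% Triton X-100, 1 mM DTT, 0.2 mg/mL BSA and 0.4 mg/ml salmon testes DNA. Antibodies against each partner (one per run) detected binding, and scanned fluorescence was regression-normalized. Binding z-scores use random background probes as reference.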
As for CGAACTAGGTAACCAGGACAGTGAAGAGGTTGGA, the PBM binding z-score worked out at 5.77.

Take CGAACTAGGTCAAAGGACAGTTAAAGGCGACGTA: the PBM binding z-score is 8.44.

CGAACTAGGTCAAAGGACAGTGCAAGGCGACGTA showed a PBM binding z-score of 8.11.

Turning to CGAACTAGGTTACCAGGACAGTGAAGAGGTTGGA, the PBM binding z-score was found to be 6.73.

In turn, CGAACTAGGTCACCAGGAGAGTGAAGAGGTTGGA showed a PBM binding z-score of 8.65.

ATATGTAGGTTAGGGTCATCCAGAAAGTAGGGAA: the PBM binding z-score was 6.96.

CGAACTAGGTCACCCGGACAGTGAAGAGGTTGGA gave a PBM binding z-score of 8.41.

ATATGTAGGTTTGGGTCATTCAGAAAGTAGGGAA displayed a PBM binding z-score of 3.08.

Sequence CGAACTAGGTCAAAGGACAGGGAAAGGCGACGTA gave a PBM binding z-score of 8.19.

Regarding CGAACTAGGTCACAGGACAGTGAAAGGCGACGTA, the PBM binding z-score stood at 8.91.

Turning to CGAAATAGGTCACCAGGACAGTGAAGAGGTTGGA, the PBM binding z-score was found to be 8.03.

Consider CGAACTAGGTCGAAGGACAGTGAAAGGCGACGTA, for which the PBM binding z-score was 5.17.

Regarding CGAACTAGTTCAAAGGACAGTGAAAGGCGACGTA, the PBM binding z-score was 0.499.

Sequence ATATGTAGGTTATGGTCATTCAGAAAGTAGGGAA showed a PBM binding z-score of 6.63.

The sequence CGAACTAGGTTAAAGGACAGTGAAAGGCGACGTA yielded a PBM binding z-score of 6.45.

In turn, CGAACTAGGTCAAAGGACAGAGAAAGGCGACGTA showed a PBM binding z-score of 8.31.

Regarding CGAACTAGGTCACCAGGACAGTGATGAGGTTGGA, the PBM binding z-score is 8.61.

The sequence ATATGTAGGTTAGGGTCATGCAGAAAGTAGGGAA showed a PBM binding z-score of 6.52.

The sequence CGAACTAGGTCAAAGGACAGTGACAGGCGACGTA displayed a PBM binding z-score of 8.4.

Sequence CGTACTAGGTCAAAGGACAGTGAAAGGCGACGTA showed a PBM binding z-score of 8.

In turn, ATACGTAGGTTAGGGTCATTCAGAAAGTAGGGAA had a PBM binding z-score of 2.44.

Sequence ATATGTAGGTTAGGGTCATTAAGAAAGTAGGGAA came in with a PBM binding z-score of 6.81.

CGAACTAGGTGACCAGGACAGTGAAGAGGTTGGA gave a PBM binding z-score of 7.

CGAACTAGGTCATAGGACAGTGAAAGGCGACGTA returned a PBM binding z-score of 8.5.

CGAGCTAGGTCAAAGGACAGTGAAAGGCGACGTA displayed a PBM binding z-score of 3.85.

Take ATATGTAGGTGAGGGTCATTCAGAAAGTAGGGAA: the PBM binding z-score came to 7.69.

Sequence ATAGGTAGGTTAGGGTCATTCAGAAAGTAGGGAA displayed a PBM binding z-score of 4.16.

With AGATGTAGGTTAGGGTCATTCAGAAAGTAGGGAA, the PBM binding z-score was found to be 6.36.

AAATGTAGGTTAGGGTCATTCAGAAAGTAGGGAA came in with a PBM binding z-score of 7.35.

The sequence CGAACTAGGTCAAAGGAAAGTGAAAGGCGACGTA displayed a PBM binding z-score of 8.23.

As to CGAACTAGGTCACCAGGACATTGAAGAGGTTGGA, the PBM binding z-score worked out at 8.55.

In turn, CGAACTAGGTCAAAGGACAGTCAAAGGCGACGTA returned a PBM binding z-score of 8.4.

For the sequence CGAAATAGGTCAAAGGACAGTGAAAGGCGACGTA, the PBM binding z-score is 7.35.

In turn, ATATGAAGGTTAGGGTCATTCAGAAAGTAGGGAA came in with a PBM binding z-score of 2.78.

ATATGTGGGTTAGGGTCATTCAGAAAGTAGGGAA: the PBM binding z-score was found to be 6.44.

CGAACTAGGTCAAAGGACAGTAAAAGGCGACGTA came in with a PBM binding z-score of 8.42.

Consider ATATGTAGGTTAGGGGCATTCAGAAAGTAGGGAA, for which the PBM binding z-score was found to be 6.65.

Regarding CGAACTAGGTCACCAGGCCAGTGAAGAGGTTGGA, the PBM binding z-score came out at 8.8.

As to CGAACTAGGTCACCAAGACAGTGAAGAGGTTGGA, the PBM binding z-score turned out to be 8.54.

The subject of another test is PPARg DBDmut IVT, anti-PPARg (DBD mutation: PPARg1 K132A/R137A, NR concentration 270 nM). The description is as above. An outline of the steps: as §1
Turning to CGAACTAGGTAACCAGGACAGTGAAGAGGTTGGA, the PBM binding z-score is -0.0996.

CGAACTAGGTCAAAGGACAGTTAAAGGCGACGTA displayed a PBM binding z-score of 1.12.

CGAACTAGGTCAAAGGACAGTGCAAGGCGACGTA had a PBM binding z-score of -0.34.

For CGAACTAGGTTACCAGGACAGTGAAGAGGTTGGA, the PBM binding z-score turned out to be 2.08.

Turning to CGAACTAGGTCACCAGGAGAGTGAAGAGGTTGGA, the PBM binding z-score was determined as 3.69.

On to ATATGTAGGTTAGGGTCATCCAGAAAGTAGGGAA, for which the PBM binding z-score turned out to be 3.77.

The sequence CGAACTAGGTCACCCGGACAGTGAAGAGGTTGGA returned a PBM binding z-score of 0.442.

For ATATGTAGGTTTGGGTCATTCAGAAAGTAGGGAA, the PBM binding z-score amounted to 1.3.

Consider CGAACTAGGTCAAAGGACAGGGAAAGGCGACGTA, for which the PBM binding z-score was determined as 4.37.

Regarding CGAACTAGGTCACAGGACAGTGAAAGGCGACGTA, the PBM binding z-score was 3.67.

The sequence CGAAATAGGTCACCAGGACAGTGAAGAGGTTGGA had a PBM binding z-score of 1.09.

With CGAACTAGGTCGAAGGACAGTGAAAGGCGACGTA, the PBM binding z-score was -0.201.

With CGAACTAGTTCAAAGGACAGTGAAAGGCGACGTA, the PBM binding z-score is -0.185.

ATATGTAGGTTATGGTCATTCAGAAAGTAGGGAA gave a PBM binding z-score of 2.

As to CGAACTAGGTTAAAGGACAGTGAAAGGCGACGTA, the PBM binding z-score is 0.461.

On to CGAACTAGGTCAAAGGACAGAGAAAGGCGACGTA, for which the PBM binding z-score was 4.05.

For the sequence CGAACTAGGTCACCAGGACAGTGATGAGGTTGGA, the PBM binding z-score is 0.614.

The sequence ATATGTAGGTTAGGGTCATGCAGAAAGTAGGGAA came in with a PBM binding z-score of 2.44.

Regarding CGAACTAGGTCAAAGGACAGTGACAGGCGACGTA, the PBM binding z-score was determined as 1.51.

As for CGTACTAGGTCAAAGGACAGTGAAAGGCGACGTA, the PBM binding z-score worked out at 1.47.

In turn, ATACGTAGGTTAGGGTCATTCAGAAAGTAGGGAA registered a PBM binding z-score of 0.669.

Sequence ATATGTAGGTTAGGGTCATTAAGAAAGTAGGGAA had a PBM binding z-score of 3.64.

CGAACTAGGTGACCAGGACAGTGAAGAGGTTGGA yielded a PBM binding z-score of -0.325.

Sequence CGAACTAGGTCATAGGACAGTGAAAGGCGACGTA yielded a PBM binding z-score of 0.801.

Sequence CGAGCTAGGTCAAAGGACAGTGAAAGGCGACGTA showed a PBM binding z-score of -0.971.

Sequence ATATGTAGGTGAGGGTCATTCAGAAAGTAGGGAA displayed a PBM binding z-score of 2.2.

For the sequence ATAGGTAGGTTAGGGTCATTCAGAAAGTAGGGAA, the PBM binding z-score was 1.6.

As to AGATGTAGGTTAGGGTCATTCAGAAAGTAGGGAA, the PBM binding z-score turned out to be 2.37.

In the case of AAATGTAGGTTAGGGTCATTCAGAAAGTAGGGAA, the PBM binding z-score is 1.95.

CGAACTAGGTCAAAGGAAAGTGAAAGGCGACGTA displayed a PBM binding z-score of 1.64.

The sequence CGAACTAGGTCACCAGGACATTGAAGAGGTTGGA returned a PBM binding z-score of 0.336.

CGAACTAGGTCAAAGGACAGTCAAAGGCGACGTA gave a PBM binding z-score of 2.46.

CGAAATAGGTCAAAGGACAGTGAAAGGCGACGTA: the PBM binding z-score is 0.994.

As to ATATGAAGGTTAGGGTCATTCAGAAAGTAGGGAA, the PBM binding z-score was determined as 1.79.

With ATATGTGGGTTAGGGTCATTCAGAAAGTAGGGAA, the PBM binding z-score came to 2.69.

Consider CGAACTAGGTCAAAGGACAGTAAAAGGCGACGTA, for which the PBM binding z-score turned out to be 0.249.

As for ATATGTAGGTTAGGGGCATTCAGAAAGTAGGGAA, the PBM binding z-score came to 1.93.

For CGAACTAGGTCACCAGGCCAGTGAAGAGGTTGGA, the PBM binding z-score worked out at 0.89.

With CGAACTAGGTCACCAAGACAGTGAAGAGGTTGGA, the PBM binding z-score is 0.905.
